# Data published in publication PMC8384837, “Expanding the binding specificity for RNA recognition by a PUF domain”.
# Substitutions are numbered along the chain they refer to.
# Experiments:
# Assay in all cases: yeast three-hybrid, YBZ-1, SC-Leu-His + 0.5 mM 3-AT, 4 days
# Details in all cases: tags: N-Gal4 AD-HA kept; label: inside an RPR1-promoter hybrid RNA with tandem MS2 sites; ssRNA
# PUM1 PUF domain R5-GFL = PUM1 PUF domain R5-GFL (Homo sapiens, UniProt Q14671 828-1176, C1007G;R1008F;Q1011L)
# Outline: (§1)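 Each repeat of the Pumilio-1 PUF domain was randomized at its three base-contacting residues, and these libraries were co-expressed from a centromeric plasmid with matching RNA elements in strain YBZ-1. After four days on SC-Leu (input) or SC-Leu-His + 0.5 mM 3-AT (selection), the repeat regions were PCR-amplified and Illumina-sequenced. The interaction score compares variant frequency between input and selection as a log change, computed in log2 with a pseudocount of 1 for absent variants.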
# PUM1 PUF domain R7-KFF = PUM1 PUF domain R7-KFF (Homo sapiens, UniProt Q14671 828-1176, S1079K;N1080F;E1083F)
# Outline: as §1
# PUM1 PUF domain R4-PFR = PUM1 PUF domain R4-PFR (Homo sapiens, UniProt Q14671 828-1176, N971P;H972F;Q975R)
# Outline: as §1
# PUM1 PUF domain R5-KGG = PUM1 PUF domain R5-KGG (Homo sapiens, UniProt Q14671 828-1176, C1007K;R1008G;Q1011G)
# PUM1 PUF domain R5-KGG, sequence (Q14671 828-1176 C1007K/R1008G/Q1011G): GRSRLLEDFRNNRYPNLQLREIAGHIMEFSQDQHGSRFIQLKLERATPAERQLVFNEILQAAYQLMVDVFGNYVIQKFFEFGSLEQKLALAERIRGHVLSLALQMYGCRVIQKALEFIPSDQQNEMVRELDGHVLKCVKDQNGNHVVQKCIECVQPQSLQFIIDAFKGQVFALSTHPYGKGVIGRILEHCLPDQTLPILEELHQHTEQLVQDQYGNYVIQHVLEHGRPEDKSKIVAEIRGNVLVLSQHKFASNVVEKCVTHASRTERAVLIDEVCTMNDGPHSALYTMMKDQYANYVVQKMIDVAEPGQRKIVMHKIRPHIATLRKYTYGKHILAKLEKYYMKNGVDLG
# Outline: as §1
# PUM1 PUF domain R5-KNC = PUM1 PUF domain R5-KNC (Homo sapiens, UniProt Q14671 828-1176, C1007K;R1008N;Q1011C)
# Outline: as §1
# PUM1 PUF domain R5-RCR = PUM1 PUF domain R5-RCR (Homo sapiens, UniProt Q14671 828-1176, C1007R;R1008C;Q1011R)
# Outline: as §1
# PUM1 PUF domain R1-RAQ = PUM1 PUF domain R1-RAQ (Homo sapiens, UniProt Q14671 828-1176, S863R;R864A)
# PUM1 PUF domain R1-RAQ, sequence (Q14671 828-1176 S863R/R864A): as the sequence (Q14671 828-1176 C1007K/R1008G/Q1011G) above, with S36R, R37A, K180C, G181R, G184Q counted along it
# Outline: as §1
# PUM1 PUF domain R1-KVE = PUM1 PUF domain R1-KVE (Homo sapiens, UniProt Q14671 828-1176, S863K;R864V;Q867E)
# PUM1 PUF domain R1-KVE, sequence (Q14671 828-1176 S863K/R864V/Q867E): as the sequence (Q14671 828-1176 C1007K/R1008G/Q1011G) above, with S36K, R37V, Q40E, K180C, G181R, G184Q counted along it
# Outline: as §1
# PUM1 PUF domain R1-RHV = PUM1 PUF domain R1-RHV (Homo sapiens, UniProt Q14671 828-1176, S863R;R864H;Q867V)
# Outline: as §1
# PUM1 PUF domain R3-FFA = PUM1 PUF domain R3-FFA (Homo sapiens, UniProt Q14671 828-1176, C935F;R936F;Q939A)
# PUM1 PUF domain R3-FFA, sequence (Q14671 828-1176 C935F/R936F/Q939A): as the sequence (Q14671 828-1176 C1007K/R1008G/Q1011G) above, with C108F, R109F, Q112A, K180C, G181R, G184Q counted along it
# Outline: as §1
# PUM1 PUF domain R3-LRM = PUM1 PUF domain R3-LRM (Homo sapiens, UniProt Q14671 828-1176, C935L;Q939M)
# PUM1 PUF domain R3-LRM, sequence (Q14671 828-1176 C935L/Q939M): as the sequence (Q14671 828-1176 C1007K/R1008G/Q1011G) above, with C108L, Q112M, K180C, G181R, G184Q counted along it
# Outline: as §1
# PUM1 PUF domain R3-ARR = PUM1 PUF domain R3-ARR (Homo sapiens, UniProt Q14671 828-1176, C935A;Q939R)
# Outline: as §1
# PUM1 PUF domain R6-RWT = molecular target: T1, PUM1 PUF domain R6-RWT (Homo sapiens, UniProt Q14671 828-1176, N1043R;Y1044W;Q1047T)
# T1 sequence: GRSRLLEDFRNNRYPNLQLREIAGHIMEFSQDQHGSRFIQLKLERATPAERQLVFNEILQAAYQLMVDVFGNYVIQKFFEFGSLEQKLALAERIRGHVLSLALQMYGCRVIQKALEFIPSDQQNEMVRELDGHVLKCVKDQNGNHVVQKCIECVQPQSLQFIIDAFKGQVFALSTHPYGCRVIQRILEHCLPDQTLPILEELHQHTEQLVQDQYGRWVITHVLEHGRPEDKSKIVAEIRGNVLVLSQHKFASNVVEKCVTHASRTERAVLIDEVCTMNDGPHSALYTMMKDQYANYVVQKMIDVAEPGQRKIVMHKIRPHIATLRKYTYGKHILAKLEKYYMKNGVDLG
# Outline: as §1
# PUM1 PUF domain R1-VWK = PUM1 PUF domain R1-VWK (Homo sapiens, UniProt Q14671 828-1176, S863V;R864W;Q867K)
# PUM1 PUF domain R1-VWK, sequence (Q14671 828-1176 S863V/R864W/Q867K): as the sequence (Q14671 828-1176 C1007K/R1008G/Q1011G) above, with S36V, R37W, Q40K, K180C, G181R, G184Q counted along it
# Outline: as §1
# PUM1 PUF domain R1-NIS = PUM1 PUF domain R1-NIS (Homo sapiens, UniProt Q14671 828-1176, S863N;R864I;Q867S)
# PUM1 PUF domain R1-NIS, sequence (Q14671 828-1176 S863N/R864I/Q867S): as the sequence (Q14671 828-1176 C1007K/R1008G/Q1011G) above, with S36N, R37I, Q40S, K180C, G181R, G184Q counted along it
# Outline: as §1
# PUM1 PUF domain R4-NFQ = PUM1 PUF domain R4-NFQ (Homo sapiens, UniProt Q14671 828-1176, H972F)
# PUM1 PUF domain R4-NFQ, sequence (Q14671 828-1176 H972F): as the sequence (Q14671 828-1176 C1007K/R1008G/Q1011G) above, with H145F, K180C, G181R, G184Q counted along it
# Outline: as §1
# PUM1 PUF domain R8-TWN = PUM1 PUF domain R8-TWN (Homo sapiens, UniProt Q14671 828-1176, N1122T;Y1123W;Q1126N)
# PUM1 PUF domain R8-TWN, sequence (Q14671 828-1176 N1122T/Y1123W/Q1126N): as the sequence (Q14671 828-1176 C1007K/R1008G/Q1011G) above, with K180C, G181R, G184Q, N295T, Y296W, Q299N counted along it
# Outline: as §1
# PUM1 PUF domain R8-RFN = PUM1 PUF domain R8-RFN (Homo sapiens, UniProt Q14671 828-1176, N1122R;Y1123F;Q1126N)
# PUM1 PUF domain R8-RFN, sequence (Q14671 828-1176 N1122R/Y1123F/Q1126N): as the sequence (Q14671 828-1176 C1007K/R1008G/Q1011G) above, with K180C, G181R, G184Q, N295R, Y296F, Q299N counted along it
# Outline: as §1
# PUM1 PUF domain R6-HYS = molecular target: T2, PUM1 PUF domain R6-HYS (Homo sapiens, UniProt Q14671 828-1176, N1043H;Q1047S)
# T2 sequence: T1 sequence with R216H, W217Y, T220S
# Outline: as §1
# PUM1 PUF domain R7-GVN = PUM1 PUF domain R7-GVN (Homo sapiens, UniProt Q14671 828-1176, S1079G;N1080V;E1083N)
# Outline: as §1
sequence,measurement,setting,value
GGCUAGAACUAGUGGAUCCCCCGGCGCCCGGCGGCUCGAGCCCGGGUAAGUGUGAAUAGUCUGCAUGCCGCCGGGCGCCAUGCCUGCAGGUCGACUCUAGAAAACAUG,binding signal,PUM1 PUF domain R5-GFL,1.77 log2 enrichment (interaction score)
GGCUAGAACUAGUGGAUCCCCCGGCGCCCGGCGGCUCGAGCCCGGGUAAGUCUAAAUAGUCUGCAUGCCGCCGGGCGCCAUGCCUGCAGGUCGACUCUAGAAAACAUG,binding signal,PUM1 PUF domain R7-KFF,2.82 log2 enrichment (interaction score)
GGCUAGAACUAGUGGAUCCCCCGGCGCCCGGCGGCUCGAGCCCGGGUAAGUGUACAUAGUCUGCAUGCCGCCGGGCGCCAUGCCUGCAGGUCGACUCUAGAAAACAUG,binding signal,PUM1 PUF domain R4-PFR,6.57 log2 enrichment (interaction score)
GGCUAGAACUAGUGGAUCCCCCGGCGCCCGGCGGCUCGAGCCCGGGUAAGUGUUAAUAGUCUGCAUGCCGCCGGGCGCCAUGCCUGCAGGUCGACUCUAGAAAACAUG,binding signal,PUM1 PUF domain R5-KGG,2.27 log2 enrichment (interaction score)
same,binding signal,PUM1 PUF domain R5-KNC,4.22 log2 enrichment (interaction score)
same,binding signal,PUM1 PUF domain R5-GFL,5.05 log2 enrichment (interaction score)
same,binding signal,PUM1 PUF domain R5-RCR,2.8 log2 enrichment (interaction score)
GGCUAGAACUAGUGGAUCCCCCGGCGCCCGGCGGCUCGAGCCCGGGUAAGUGUAAAUCGUCUGCAUGCCGCCGGGCGCCAUGCCUGCAGGUCGACUCUAGAAAACAUG,binding signal,PUM1 PUF domain R1-RAQ,2.93 log2 enrichment (interaction score)
same,binding signal,PUM1 PUF domain R1-KVE,3.75 log2 enrichment (interaction score)
same,binding signal,PUM1 PUF domain R1-RHV,1.47 log2 enrichment (interaction score)
GGCUAGAACUAGUGGAUCCCCCGGCGCCCGGCGGCUCGAGCCCGGGUAAGUGUAAGUAGUCUGCAUGCCGCCGGGCGCCAUGCCUGCAGGUCGACUCUAGAAAACAUG,binding signal,PUM1 PUF domain R3-FFA,8.18 log2 enrichment (interaction score)
same,binding signal,PUM1 PUF domain R3-LRM,3.32 log2 enrichment (interaction score)
same,binding signal,PUM1 PUF domain R3-ARR,1.41 log2 enrichment (interaction score)
GGCUAGAACUAGUGGAUCCCCCGGCGCCCGGCGGCUCGAGCCCGGGUAAGUGAAAAUAGUCUGCAUGCCGCCGGGCGCCAUGCCUGCAGGUCGACUCUAGAAAACAUG,binding signal,PUM1 PUF domain R6-RWT,3.03 log2 enrichment (interaction score)
GGCUAGAACUAGUGGAUCCCCCGGCGCCCGGCGGCUCGAGCCCGGGUAAGUGUAAAUUGUCUGCAUGCCGCCGGGCGCCAUGCCUGCAGGUCGACUCUAGAAAACAUG,binding signal,PUM1 PUF domain R1-RAQ,2.71 log2 enrichment (interaction score)
same,binding signal,PUM1 PUF domain R1-KVE,3.9 log2 enrichment (interaction score)
same,binding signal,PUM1 PUF domain R1-VWK,3.24 log2 enrichment (interaction score)
same,binding signal,PUM1 PUF domain R1-NIS,6.67 log2 enrichment (interaction score)
same,binding signal,PUM1 PUF domain R1-RHV,2.89 log2 enrichment (interaction score)
GGCUAGAACUAGUGGAUCCCCCGGCGCCCGGCGGCUCGAGCCCGGGUAAGUAUAAAUAGUCUGCAUGCCGCCGGGCGCCAUGCCUGCAGGUCGACUCUAGAAAACAUG,binding signal,PUM1 PUF domain R7-KFF,3.16 log2 enrichment (interaction score)
GGCUAGAACUAGUGGAUCCCCCGGCGCCCGGCGGCUCGAGCCCGGGUAAGUGUAAAUGGUCUGCAUGCCGCCGGGCGCCAUGCCUGCAGGUCGACUCUAGAAAACAUG,binding signal,PUM1 PUF domain R1-RAQ,1.23 log2 enrichment (interaction score)
GGCUAGAACUAGUGGAUCCCCCGGCGCCCGGCGGCUCGAGCCCGGGUAAGUGUAUAUAGUCUGCAUGCCGCCGGGCGCCAUGCCUGCAGGUCGACUCUAGAAAACAUG,binding signal,PUM1 PUF domain R4-NFQ,2.34 log2 enrichment (interaction score)
same,binding signal,PUM1 PUF domain R4-PFR,4.81 log2 enrichment (interaction score)
GGCUAGAACUAGUGGAUCCCCCGGCGCCCGGCGGCUCGAGCCCGGGUAAGCGUAAAUAGUCUGCAUGCCGCCGGGCGCCAUGCCUGCAGGUCGACUCUAGAAAACAUG,binding signal,PUM1 PUF domain R8-TWN,2.51 log2 enrichment (interaction score)
same,binding signal,PUM1 PUF domain R8-RFN,2.57 log2 enrichment (interaction score)
GGCUAGAACUAGUGGAUCCCCCGGCGCCCGGCGGCUCGAGCCCGGGUAAGUGUCAAUAGUCUGCAUGCCGCCGGGCGCCAUGCCUGCAGGUCGACUCUAGAAAACAUG,binding signal,PUM1 PUF domain R5-KGG,2.89 log2 enrichment (interaction score)
same,binding signal,PUM1 PUF domain R5-RCR,3.99 log2 enrichment (interaction score)
GGCUAGAACUAGUGGAUCCCCCGGCGCCCGGCGGCUCGAGCCCGGGUAAGUGUAAAUAGUCUGCAUGCCGCCGGGCGCCAUGCCUGCAGGUCGACUCUAGAAAACAUG,binding signal,PUM1 PUF domain R8-RFN,2.38 log2 enrichment (interaction score)
same,binding signal,PUM1 PUF domain R6-HYS,3.52 log2 enrichment (interaction score)
same,binding signal,PUM1 PUF domain R5-GFL,3.65 log2 enrichment (interaction score)
same,binding signal,PUM1 PUF domain R3-ARR,2.49 log2 enrichment (interaction score)
same,binding signal,PUM1 PUF domain R4-PFR,1.61 log2 enrichment (interaction score)
GGCUAGAACUAGUGGAUCCCCCGGCGCCCGGCGGCUCGAGCCCGGGUAAGUGUAAUUAGUCUGCAUGCCGCCGGGCGCCAUGCCUGCAGGUCGACUCUAGAAAACAUG,binding signal,PUM1 PUF domain R3-FFA,4.46 log2 enrichment (interaction score)
same,binding signal,PUM1 PUF domain R3-ARR,3.37 log2 enrichment (interaction score)
GGCUAGAACUAGUGGAUCCCCCGGCGCCCGGCGGCUCGAGCCCGGGUAAGUUUAAAUAGUCUGCAUGCCGCCGGGCGCCAUGCCUGCAGGUCGACUCUAGAAAACAUG,binding signal,PUM1 PUF domain R7-GVN,3.93 log2 enrichment (interaction score)
